According to the supplement of paper PMC8728848:
The entries come from a sample that favours the strongest signals as a whole.

Columns and labels:
Assay in all cases: glycan array binding signal (z-score within array); higher = stronger binding
Conditions in all cases: glycan notation: IUPAC condensed, linker removed
Gal3S6S(b1-4)GlcNAc = molecular target: Gal3S6S(b1-4)GlcNAc
Procedure, shortened: (§1)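 Glycan array data came from 3228 arrays in the Consortium for Functional Glycomics database, and only arrays with an available protein sequence were kept. Glycan names were put into IUPAC-condensed notation, and columns mapping to the same glycan were averaged. The binding signal is a within-array Z-score, averaged across arrays of one protein sequence run at different concentrations or buffers and across linkers. A negative Z-score can be read as non-binding.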

Gal4S6S(b1-4)GlcNAc = molecular target: Gal4S6S(b1-4)GlcNAc
Procedure, shortened: as §1

GalNAc(b1-4)GlcNAc6S = molecular target: GalNAc(b1-4)GlcNAc6S
Procedure, shortened: as §1

GalNAc3S(b1-4)GlcNAc = molecular target: GalNAc3S(b1-4)GlcNAc
Procedure, shortened: as §1

Glc(b1-4)Glc = molecular target: Glc(b1-4)Glc
Procedure, shortened: as §1

GlcA(b1-6)Gal = molecular target: GlcA(b1-6)Gal
Procedure, shortened: as §1

[1] = molecular target: GlcNAc(a1-4)Gal(b1-4)GlcNAc(b1-3)Gal(b1-4)GlcNAc
Procedure, shortened: as §1

[2] = molecular target: GlcNAc(b1-2)Gal(b1-3)GalNAc
Procedure, shortened: as §1

[3] = molecular target: GlcNAc(b1-2)[GlcNAc(b1-4)]Man(a1-3)[GlcNAc(b1-4)][GlcNAc(b1-2)[GlcNAc(b1-6)]Man(a1-6)]Man(b1-4)GlcNAc(b1-4)[Fuc(a1-6)]GlcNAc
Procedure, shortened: as §1

[4] = molecular target: GlcNAc(b1-3)Gal(b1-4)GlcNAc(b1-3)Gal(b1-4)GlcNAc(b1-3)Gal(b1-4)GlcNAc(b1-3)Gal(b1-4)GlcNAc(b1-2)[GlcNAc(b1-3)Gal(b1-4)GlcNAc(b1-3)Gal(b1-4)GlcNAc(b1-3)Gal(b1-4)GlcNAc(b1-3)Gal(b1-4)GlcNAc(b1-6)]Man(a1-6)[GlcNAc(b1-3)Gal(b1-4)GlcNAc(b1-3)Gal(b1-4)GlcNAc(b1-3)Gal(b1-4)GlcNAc(b1-3)Gal(b1-4)GlcNAc(b1-2)Man(a1-3)]Man(b1-4)GlcNAc(b1-4)[Fuc(a1-6)]GlcNAc
Procedure, shortened: as §1

[5] = molecular target: GlcNAc(b1-3)Gal(b1-4)GlcNAc(b1-3)GalNAc
Procedure, shortened: as §1

[6] = molecular target: GlcNAc(b1-3)Gal(b1-4)GlcNAc(b1-6)[Gal(b1-3)]GalNAc
Procedure, shortened: as §1

[7] = molecular target: GlcNAc6S(b1-3)Gal(b1-4)GlcNAc
Procedure, shortened: as §1

[8] = molecular target: Man(a1-2)Man(a1-2)Man(a1-6)[Man(a1-3)]Man
Procedure, shortened: as §1

Man(a1-2)Man(a1-3)Man = molecular target: Man(a1-2)Man(a1-3)Man
Procedure, shortened: as §1

[9] = molecular target: Man(a1-2)Man(a1-3)[Man(a1-2)Man(a1-6)]Man(a1-6)[Man(a1-2)Man(a1-2)Man(a1-3)]Man
Procedure, shortened: as §1

[10] = molecular target: Neu5Ac(a2-3)Gal(b1-3)GlcNAc(b1-3)Gal(b1-3)GlcNAc
Procedure, shortened: as §1

[11] = molecular target: Neu5Ac(a2-3)Gal(b1-3)[Fuc(a1-4)]GlcNAc
Procedure, shortened: as §1

[12] = molecular target: Neu5Ac(a2-3)Gal(b1-3)[Neu5Ac(a2-6)]GalNAc
Procedure, shortened: as §1

[13] = molecular target: Neu5Ac(a2-3)Gal(b1-4)GlcNAc(b1-6)[Gal(b1-3)]GalNAc
Procedure, shortened: as §1

[14] = molecular target: Neu5Ac(a2-3)Gal(b1-4)[Fuc(a1-3)]GlcNAc(b1-3)Gal(b1-4)GlcNAc
Procedure, shortened: as §1

[15] = molecular target: Neu5Ac(a2-6)Gal(b1-4)GlcNAc(b1-2)Man(a1-3)Man(b1-4)GlcNAc(b1-4)GlcNAc
Procedure, shortened: as §1

[16] = molecular target: Neu5Ac(a2-6)Gal(b1-4)GlcNAc(b1-2)Man(a1-3)[Gal(b1-4)GlcNAc(b1-2)Man(a1-6)]Man(b1-4)GlcNAc(b1-4)GlcNAc
Procedure, shortened: as §1

[17] = molecular target: Neu5Ac(a2-6)Gal(b1-4)GlcNAc(b1-2)Man(a1-3)[Neu5Ac(a2-3)Gal(b1-4)GlcNAc(b1-2)Man(a1-6)]Man(b1-4)GlcNAc(b1-4)GlcNAc
Procedure, shortened: as §1

[18] = molecular target: Neu5Ac(a2-6)Gal(b1-4)GlcNAc(b1-3)Gal(b1-3)GlcNAc
Procedure, shortened: as §1

[19] = molecular target: Neu5Ac(a2-6)Gal(b1-4)GlcNAc(b1-6)[Gal(b1-3)]GalNAc
Procedure, shortened: as §1

[20] = molecular target: Neu5Ac(a2-8)Neu5Ac(a2-8)Neu5Ac
Procedure, shortened: as §1

[21] = molecular target: Neu5Ac(a2-8)Neu5Gc(a2-3)Gal(b1-4)GlcNAc
Procedure, shortened: as §1

[22] = molecular target: Neu5Ac9Ac(a2-3)Gal(b1-4)GlcNAc
Procedure, shortened: as §1

B1: PX9937J-pdi-523-26-523 (Parabacteroides distasonis) (protein)
chain: EPVSSISDANYWKSPDLFKAFNIGLHGLLRSQSSYNIFVLGEPRSDIYGDQPFGGEATQGVERFSYNTINAEFTGISNFANFYTTLNQINLMIRRTNETDLLGEAEKNYYLGQAYGLRAYIYFHLLRSWGDVIITTEPTLGSELDISHLDKAASPASEVMDLIKKDIDASEKAFGGDYSYKQGKCYWSKPATLMLKGEVYLWSGRQMGGGTGDYTVAKTALQDLQQNGNLKLQEKFTDVFSFNNKENSEMIFALHSGKEDDFMMWRDYNWRNNMVPQREYMAGYCDETGTPFLEIPGYNLQGLMRYQVKKDHYLKSFREGDTRLKGTLKAVYKKHEDGTLEYIAPIQYKFQGTTLEGSNERSWYDDYPIYRYADALLLLAEAKALLGEDPSTEINAVRERAYGSEYFNAHKNEVAYPNDKGSFYNDNPFEAGDENVMEAILKERLREFFFEGKRWYDLRRFGKDYVLKYTTAQESRLLWPINEGALTNNPALKQTPGY
Gal3S6S(b1-4)GlcNAc
  glycan array binding signal (z-score): 0.142
Gal4S6S(b1-4)GlcNAc
  glycan array binding signal (z-score): -0.181
GalNAc(b1-4)GlcNAc6S
  glycan array binding signal (z-score): 4.57
GalNAc3S(b1-4)GlcNAc
  glycan array binding signal (z-score): 0.755
Glc(b1-4)Glc
  glycan array binding signal (z-score): -0.296
GlcA(b1-6)Gal
  glycan array binding signal (z-score): -0.638
[1]
  glycan array binding signal (z-score): -0.296
[2]
  glycan array binding signal (z-score): -0.438
[3]
  glycan array binding signal (z-score): -0.488
[4]
  glycan array binding signal (z-score): 4.67
[5]
  glycan array binding signal (z-score): -0.404
[6]
  glycan array binding signal (z-score): -0.195
[7]
  glycan array binding signal (z-score): 0.294
[8]
  glycan array binding signal (z-score): -0.284
Man(a1-2)Man(a1-3)Man
  glycan array binding signal (z-score): -0.138
[9]
  glycan array binding signal (z-score): -0.317
[10]
  glycan array binding signal (z-score): -1
[11]
  glycan array binding signal (z-score): 0.062
[12]
  glycan array binding signal (z-score): 0.071
[13]
  glycan array binding signal (z-score): -0.1
[14]
  glycan array binding signal (z-score): 3.41
[15]
  glycan array binding signal (z-score): -0.373
[16]
  glycan array binding signal (z-score): 4.14
[17]
  glycan array binding signal (z-score): -0.327
[18]
  glycan array binding signal (z-score): -0.303
[19]
  glycan array binding signal (z-score): 0.505
[20]
  glycan array binding signal (z-score): -0.094
[21]
  glycan array binding signal (z-score): 9.17
[22]
  glycan array binding signal (z-score): -0.44
